# Laboratory results as given in the supplement of paper PMC8285479.
# ± gives the standard deviation of the averaged measurements. The full ranking holds about 1,900 compounds; the median of “normalised cell viability (NPI; 0 = phenylarsine oxide control, 1 = DMSO control)” is about 1, and the lowest 2% start at about 0.039. The sample as a whole holds a higher share of the lowest values than the screen did.
# Tested on: NCI-H1944
# Experiment: normalised cell viability (NPI; 0 = phenylarsine oxide control, 1 = DMSO control) (fraction of DMSO control); NCI-H1944 is a non-small cell lung cancer line; higher = more viable cells (less compound toxicity)
# Conditions: 6 days
# [1] = glucocorticoid arm: hydrocortisone 2.75 uM co-treatment, compound 1 µM
# [2] = glucocorticoid arm: hydrocortisone 2.75 uM co-treatment, compound 5 µM
# [3] = glucocorticoid arm: hydrocortisone 2.75 uM pre-treated 2 days and continued, compound 1 µM
# [4] = glucocorticoid arm: hydrocortisone 2.75 uM pre-treated 2 days and continued, compound 5 µM
# [5] = glucocorticoid arm: vehicle, compound 1 µM
# [6] = glucocorticoid arm: vehicle, compound 5 µM
# 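Also: CTB read-out in 384-well plates, triplicate wells, NPI normalised per plate against 1 µM phenylarsine oxide (0) and 0.1% DMSO (1) controls.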
SMILES,normalised cell viability [1],normalised cell viability [2],normalised cell viability [3],normalised cell viability [4],normalised cell viability [5],normalised cell viability [6]
CCCCCCCCCC(=O)NC(CN1CCOCC1)[C@H](O)c1ccccc1 (mixture of isomers),1.01,0.9997 ± 0.0096,1.02 ± 0.026,1.01 ± 0.024,1.01,0.997 ± 0.014
CNC(=N)NCCC[C@H](N)C(=O)O [NG-Monomethyl-L-arginine acetate],1.001 ± 0.009,0.985 ± 0.022,1.001 ± 0.0081,0.879 ± 0.24,0.9883 ± 0.0097,0.991 ± 0.0079
S=C=Nc1cccc(NC(=S)NCCCCNC(=S)Nc2cccc(N=C=S)c2)c1,1.04 ± 0.04,1.05 ± 0.015,1.02 ± 0.033,1.04 ± 0.032,1.017 ± 0.0058,1.003 ± 0.0058
CCc1cccc(N(C)C(=N)Nc2cccc3ccccc23)c1,0.999 ± 0.027,0.918 ± 0.012,1.006 ± 0.0069,0.967 ± 0.013,1.003 ± 0.0064,1.01 ± 0.01
COc1ccc2c(c1)c(CC(=O)O)c(C)n2Cc1ccc(F)cc1 [1-(4-Fluorobenzyl)-5-methoxy-2-methylindole-3-acetic acid],0.987 ± 0.014,0.977 ± 0.017,0.983 ± 0.028,0.982 ± 0.013,0.9717 ± 0.0076,0.974 ± 0.0027
CN(C)C1CCN(C(=O)c2ccc(NC(=O)Nc3ccc(-c4nc(N5CCOCC5)nc(N5CCOCC5)n4)cc3)cc2)CC1,0.231 ± 0.011,0.105 ± 0.0056,0.311 ± 0.026,0.147 ± 0.012,0.0929 ± 0.0075,0.0212 ± 0.0032
COC(=O)Nc1ccc(-c2nc(N3CCOCC3)c3cnn(C4CCN(C(=O)OC)CC4)c3n2)cc1,0.505 ± 0.038,0.753 ± 0.013,0.563 ± 0.029,0.769 ± 0.067,0.476 ± 0.02,0.924 ± 0.015
CCn1nnc2c(N3CCOCC3)nc(-c3ccc(NC(=O)Nc4ccc(C(=O)N5CCN(C)CC5)cc4)cc3)nc21,0.201 ± 0.0067,0.375 ± 0.015,0.287 ± 0.01,0.543 ± 0.024,0.077 ± 0.01,0.22 ± 0.016
C=CS(=O)(=O)NC1CCN(C(=O)CNc2cc(I)c(Cl)cc2OC)CC1 [K-Ras(G12C) inhibitor 9],1.03 ± 0.01,1.07 ± 0.029,1.04,1.04 ± 0.025,0.993 ± 0.0036,0.996 ± 0.014
C[N+](C)(C)CC=O [Betaine aldehyde chloride],0.9877 ± 0.0021,0.993 ± 0.012,0.9913 ± 0.0081,0.993 ± 0.0085,0.9647 ± 0.0015,0.9803 ± 0.0015
NC[C@@H](O)c1ccc(O)c(O)c1 [L(-)-Norepinephrine bitartrate],1 ± 0.018,0.971 ± 0.011,1 ± 0.021,0.968 ± 0.0085,0.98 ± 0.017,0.9767 ± 0.0011
Nc1nc2c(nc(Br)n2C2OC3COP(=O)(O)O[C@@H]3C2O)c(=O)[nH]1 (stereo partly specified) [8-Bromo-cGMP sodium],1.023 ± 0.0058,1.02,1.02 ± 0.01,1 ± 0.028,1.01 ± 0.011,1.01 ± 0.015
CCN(CC)CCCC(C)Nc1nc(C)cc(Nc2ccc3nc(C)cc(N)c3c2)n1 (stereo unspecified),0.845 ± 0.0082,0.444 ± 0.019,0.888 ± 0.01,0.688 ± 0.036,1 ± 0.013,0.119 ± 0.0062
CCc1ccc(OCc2ccccc2C(=O)Nc2ccc3nc(C)cc(N)c3c2)cc1,1.04 ± 0.011,0.00134 ± 0.00041,1.05 ± 0.017,0.00123 ± 0.00019,1.023 ± 0.0058,0.00113 ± 0.0006
Cc1cc([C@@H](C)Nc2ccccc2C(=O)O)c2nc(N3CCOCC3)cc(=O)n2c1,0.878 ± 0.043,0.764 ± 0.062,0.879 ± 0.023,0.791 ± 0.03,0.9667 ± 0.0091,0.899 ± 0.035
CCCC(CCC)C(=O)NO [Valproic acid hydroxamate],1 ± 0.022,1.01 ± 0.022,1.01 ± 0.016,1.02 ± 0.016,0.9982 ± 0.0077,0.9988 ± 0.0092
NC1CCN(O)C1=O (racemic),0.983 ± 0.011,0.999 ± 0.011,0.9857 ± 0.0051,0.984 ± 0.023,0.985 ± 0.013,0.98733 ± 0.00058
CC(C)C[C@H](NC(=O)CNC(=O)c1cc(Cl)ccc1Cl)B(O)O,0.978 ± 0.0095,0.886 ± 0.03,1.04 ± 0.01,1.04 ± 0.011,0.311 ± 0.032,0.0506 ± 0.0038
CC(C)C[C@H](NC(=O)CNC(=O)c1cc(Cl)ccc1Cl)B1OC(=O)CC(CC(=O)O)(C(=O)O)O1 (stereo partly specified),0.98 ± 0.014,0.835 ± 0.018,1.047 ± 0.0058,1.04 ± 0.015,0.263 ± 0.024,0.0378 ± 0.0053
CCCCCCCCCCCCCCCCCCNC(=O)OCC(COP(=O)([O-])OCC[n+]1ccsc1)OC (stereo unspecified),0.9967 ± 0.0035,1.02 ± 0.011,1.02 ± 0.024,1.01 ± 0.015,0.997 ± 0.0017,0.82 ± 0.33
COc1ccc(CCNC[C@@H](O)c2ccc(O)cc2)cc1OC [R(-)-Denopamine],1.01 ± 0.01,1.017 ± 0.0058,1.02 ± 0.017,1.013 ± 0.0058,1.01,1.01 ± 0.014
c1cncc(CN2CCC(n3ncc4c(N5CCOCC5)nc(-c5ccc6[nH]ccc6c5)nc43)CC2)c1,0.773 ± 0.022,0.532 ± 0.036,0.743 ± 0.027,0.615 ± 0.036,0.542 ± 0.035,0.24 ± 0.0038
CC(C)CC(=O)Nc1n[nH]c2c1CN(C(=O)C1CCN(C)CC1)C2(C)C,0.8357 ± 0.0074,0.369 ± 0.0055,0.968 ± 0.0056,0.962 ± 0.036,0.365 ± 0.023,0.0459 ± 0.004
Cc1nc(Nc2n[nH]c3c2CN(C(=O)N[C@H](CN(C)C)c2ccccc2)C3(C)C)c2sccc2n1,0.832 ± 0.033,0.29 ± 0.072,1.05 ± 0.015,0.763 ± 0.02,0.12 ± 0.011,0.0302 ± 0.0031
N=C1Sc2ccccc2C2=NCCCN12,1.017 ± 0.0058,1.01 ± 0.031,1.02 ± 0.011,0.86 ± 0.28,1.002 ± 0.0068,1.02 ± 0.015
Cc1nc(N=Nc2ccc(C(=O)O)cc2)c(COP(=O)(O)O)c(C=O)c1O,0.999 ± 0.0017,0.998 ± 0.02,1.01 ± 0.01,1.005 ± 0.0087,0.9937 ± 0.0085,1 ± 0.016
